Shown are actives, neighbours in structure and some others; about 15% of the full set was active somewhere.
DT40 TDP1 CPT – qHTS for Inhibitors of human tyrosyl-DNA phosphodiesterase 1 (TDP1): qHTS in cells in presence of CPT; hit rate 12% among 420,000; Potency, µM (doses to about 46.2 µM), for the others: at the top dose activity change, negative = growth inhibition, actives largely listed as inhibitors; chicken DT40 Tdp1-/-;hTDP1 cells + 20 nM CPT, ATP luminescence, 48 h; note: nearly all actives have a fitted effect of over 55% in size
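Chicken DT40 Tdp1-/- cells complemented with human TDP1, 400 cells/well, exposed to compounds plus 20 nM camptothecin for at least 48 h at 37 C; viability read as ATP content by CellTiter-Glo luminescence.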
Gal4-VP16 FLuc – VP16 counterscreen qHTS for inhibitors of ROR gamma transcriptional activity | Potency, µM (doses to about 53.6 µM), without a hit: at the highest dose activity, negative = inhibition, usual class: inhibitors | hit rate 3.5% among 310,000 | Drosophila S2 Gal4-VP16 UAS-luciferase, luminescence, 20 h;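 note: Gal4-VP16 expression switched on by copper sulfate through the metallothionein promoter; nearly all actives have a fitted effect of over 50% in size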
12-LOX inh – Primary qHTS assay for inhibitors of human arachidonate 12S-lipoxygenase (ALOX12): Round 2 | hit rate 1.1% among 580,000 | Potency, µM (top dose mostly 108 µM), for inactives: at the highest dose activity change, negative = inhibition, hits mostly inhibitors | Polyunsaturated fatty acid lipoxygenase ALOX12 (Homo sapiens), P18054 | purified 12hLO, xylenol orange hydroperoxide absorbance
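Purified human 12hLO (150 nM final) in 25 mM Hepes, 0.01% Triton X-100, pH 7.0 was preincubated 15 min at room temperature with compound. Then 40 uM arachidonic acid was added, 30 min. Hydroperoxide was read by Fe-XO absorbance ratio 573/405 nm.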
ELG1 DNA repair – qHTS screen for small molecules that inhibit ELG1-dependent DNA repair in human embryonic kidney (HEK293T) cells expressing luciferase-tagged ELG1 | Potency, µM (doses to about 46.1 µM), for the others: top-dose activity change, negative = inhibition, actives largely listed as inhibitors | HEK293T ELG1-luciferase reporter, luminescence, 16 h; DNA damage induced by 5-fluorouridine | hit rate 2.3% among 330,000 | AID 504467, 2011; note: nearly all actives have a fitted effect of over 55% in size
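Step one: seed 2,000 cells per well. Step two: pin-transfer compound or DMSO alongside 5-fluorouridine. Step three: incubate 16 hr, 37 °C, 5% CO2. Step four: add ONE-Glo, wait 30 min, read luminescence.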
DT40 TDP1 no CPT – qHTS for Inhibitors of human tyrosyl-DNA phosphodiesterase 1 (TDP1): qHTS in cells in absence of CPT; AID 686978, 2013; Potency, µM (series often up to 46.2 µM), for the others: at the highest dose activity change, negative = growth inhibition, hits mostly inhibitors; hit rate 15% among 420,000; DT40 Tdp1-/- hTDP1 cells, no CPT, ATP luminescence, 48 h; note: nearly all actives have a fitted effect of over 55% in size
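Readout: luminescence from CellTiter-Glo after 30 min in the dark at RT. Cells: DT40 Tdp1-/- with stable hTDP1, 400/well. Exposure: compounds alone, ≥48 hr, 37 °C.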
RORgamma inh – qHTS for inhibitors of ROR gamma transcriptional activity; Nuclear receptor ROR-gamma (Mus musculus), P51450; Drosophila S2 Gal4-RORgamma UAS-luciferase reporter, 20 h; Potency, µM (doses to about 53.6 µM), for the others: at the top dose activity change, negative = inhibition, hits mostly inhibitors; hit rate 5.4% among 310,000; note: nearly all actives have a fitted effect of over 60% in size
Target sequence (P51450 whole entry, looked up, the tested form may be a part): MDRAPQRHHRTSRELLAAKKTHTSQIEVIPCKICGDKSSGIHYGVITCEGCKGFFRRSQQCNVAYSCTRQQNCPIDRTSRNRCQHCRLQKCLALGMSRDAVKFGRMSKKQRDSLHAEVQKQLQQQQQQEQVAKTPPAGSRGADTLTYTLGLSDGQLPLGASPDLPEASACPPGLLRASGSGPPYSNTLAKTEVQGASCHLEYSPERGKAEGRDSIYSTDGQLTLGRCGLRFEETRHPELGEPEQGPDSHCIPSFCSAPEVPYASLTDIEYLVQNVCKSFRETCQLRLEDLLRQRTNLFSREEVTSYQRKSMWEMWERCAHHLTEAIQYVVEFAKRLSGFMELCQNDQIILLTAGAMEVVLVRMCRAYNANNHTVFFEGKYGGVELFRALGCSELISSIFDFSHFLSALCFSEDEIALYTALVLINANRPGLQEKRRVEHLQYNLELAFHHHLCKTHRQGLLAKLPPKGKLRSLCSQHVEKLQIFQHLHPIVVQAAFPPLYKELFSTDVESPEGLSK
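Compounds are pin-transferred onto Drosophila Schneider cells expressing a copper-inducible Gal4–ROR gamma transactivation domain fusion. After 1 hr, copper sulfate is added to 700 uM final; luciferase is read 20 hr later.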
Active calls of the source: *; ? = inconclusive; . = not tested or not shown; [ ] = another dose, or the depositor's remark. Calls come from the whole dose curve; as a rule, active = well fitted curve in the direction sought with a large enough effect; inconclusive = small, poorly fitted or top-dose-only effect, or another doubt; inactive = no such curve, though single readings can be large; an effect the other way counts as inactive or inconclusive. % is set by controls: 0 for no effect and ±100 for the full control effect; potency is the fitted concentration of half-maximal effect.

SMILES | DT40 TDP1 CPT | Gal4-VP16 FLuc | 12-LOX inh | ELG1 DNA repair | DT40 TDP1 no CPT | RORgamma inh
CC(=O)Nc1ccc(-c2csc(N/N=C\c3ccncc3)n2)cc1 | -24.5% | 4.4% | -3.5% | ? | ? | 5.0%
COC(=O)C1=CNC=C(C(=O)OC)C1c1ccc(F)c(F)c1 | . | . | 40.5% | . | . | .
O=C(COC(=O)c1cccc([N+](=O)[O-])c1)c1ccc(OCc2ccccc2)cc1 | ? | -4.7% | -5.8% | ? | 13µM* | 34.5%
OC(c1ccc(F)c(F)c1)c1nc(-c2cccc(F)c2)cs1 (stereo not drawn) | 14.6µM* | . | ? | . | ? | .
O=C(N/N=C/c1sc(N2CCOCC2)nc1-c1ccccc1)c1cccc(S(=O)(=O)N2CCCC2)c1 | 2.59µM* | -13.5% | -13.4% | 5.17µM* | 4.61µM* | ?
COc1ccc(CNC(=O)N2CCN(S(=O)(=O)c3cccc(Br)c3)CC2)cn1 | . | . | 5.0% | . | . | .
COc1ccc(CCNc2nc(SCc3cccc(Cl)c3)nc3ccccc23)cc1OC | ? | . | 0.0% | . | 8.2µM* | .
O=C1C(=O)N(Cc2ccc(Cl)c(Cl)c2)c2ccccc21 | 2.66µM* | ? | ? | . | 1.88µM* | ?
CCN(CC)c1ccc(/C=N/NC(=O)c2c(-c3ccccc3)noc2C)cc1 | -25.1% | ? | -7.1% | ? | ? | 11.2µM*
CCc1cc(CC)n(-c2nc3c(c(=O)[nH]c(=O)n3C)n2Cc2ccccc2)n1 | . | . | 14.9% | . | . | .
COc1ccc(CN2CCC[C@]3(N[C@H](c4ccc(C)cc4)[C@@H]4C(=O)N(C)C(=O)[C@@H]43)C2=O)cc1 | -27.8% | . | ? | . | -29.6% | .
Fc1cccc(-c2cc3nc4c(c(NCc5ccco5)n3n2)CCCC4)c1 | ? | 0.0% | -4.2% | ? | -18.9% | -34.2%
O=C1c2ccccc2N(Cc2ccc(Cl)cc2)C2=NCCN12 | -26.3% | 2.7% | -1.2% | -16.7% | -4.4% | -42.7%
COc1ccccc1Cc1c(-c2ccco2)nc2c(C)cc(Br)cn12 | 2.91µM* | . | . | . | 5.8µM* | .
CCCNC(=O)CCn1c(=S)oc2ccccc21 | 9.2µM* | -2.4% | -1.9% | -5.6% | ? | 13.3%
COc1cc(C(O)c2nc(-c3cncnc3)cs2)ccc1F (stereo not drawn) | 12.8% | . | ? | . | -18.1% | .
O=C(CNC(=S)NC(=O)c1ccc(Br)o1)c1ccccc1 | 16.4µM* | ? | 10.9% | ? | ? | 12.6µM*
COc1ccccc1NC(=O)c1c(NCc2ccc(C)o2)sc2c1CCCCC2 | 5.8µM* | . | ? | . | 6.51µM* | .
O=C(Nc1cc(C(F)(F)F)ccc1Cl)C(Sc1nnc(-c2cccs2)o1)c1ccccc1 (stereo not drawn) | -2.5% | ? | -15.3% | 0.7% | -0.9% | 11.2µM*
COc1cc(OC)cc(-c2cc3nc(C)c(CCC(=O)NC(C)CCc4ccco4)c(C)n3n2)c1 (stereo not drawn) | ? | -18.1% | -19.6% | 12.6µM* | 16.4µM* | ?
Cc1cccc(NC(=O)/C(C#N)=C/c2ccc[nH]2)c1C | 11.6µM* | 20.5% | 469.4% | ? | ? | 29.3%
CCOC(=O)c1ccc(NC(=O)Cn2cccc2)cc1 | 14.6µM* | -8.9% | -16.2% | ? | 16.4µM* | ?
Cc1ccc(S(=O)(=O)N/N=C\c2cccnc2)cc1 | -21.2% | -5.7% | 0.2% | 8.8% | -4.5% | ?
CC(=O)Nc1cccc(NC(=O)Nc2ccc(F)cc2F)c1 | 14.1% | 8.3% | 3.5% | ? | ? | -12.8%
CCOc1ccc(S(=O)(=O)N(CC(=O)NCCSc2ccc(C)cc2)c2ccccc2)cc1 | -19.5% | . | -10.3% | . | -19.1% | .
SMILES | DT40 TDP1 CPT | Gal4-VP16 FLuc | 12-LOX inh | ELG1 DNA repair | DT40 TDP1 no CPT | RORgamma inh
COCCNc1nc(Nc2ccccc2Cl)c2sccc2n1 | ? | . | 0.9% | . | 23.1µM* | .
Cc1cc(OC(C)C(=O)N2CCN(c3ccccc3)CC2)c2c(C)c(C)c(=O)oc2c1 (stereo not drawn) | ? | -2.8% | 7.8% | 16.4µM* | 29.1µM* | -15.2%
O=[N+]([O-])c1cnc2ccc(Br)cc2c1N1CCN(CCO)CC1 | . | . | -30.9% | . | . | .
CC(=O)Nc1ccc2nc(-c3cc(C)ccc3C)[nH]c2c1 | 3.26µM* | . | -7.1% | . | 3.26µM* | .
O=C(Oc1ccc([N+](=O)[O-])cc1)c1cccnc1 | 3.9% | -11.3% | -13.4% | -2.9% | -19.6% | 0.9%
O=C(O)[C@@H]1CN(C(=O)CCc2ccc(=O)[nH]n2)C[C@H]1C1CC1 | . | . | -4.8% | . | . | .
O=C(Cc1ccc2c(c1)OCO2)OCc1ccc2c(c1)OCO2 | . | . | -30.7% | . | . | .
CC(=O)Nc1cc(C(=O)COC(=O)c2ccc3ccccc3c2)ccc1O | . | . | -3.1% | . | . | .
COc1cc2c(cc1OC)C1CC(=O)C(CC(C)C)CN1CC2 (stereo not drawn) | -24.6% | -10.5% | ? | -10.3% | -24.0% | -6.1%
COc1ccc(-c2cc(-c3ccccc3)n[nH]2)c(O)c1 | -10.3% | -3.4%[10 µM] | ? | ? | -19.8% | 3.98µM*
CCC(CC)C(=O)N(C)c1c(C)nc2c(OCC=C(C)C)cccn12 | 13µM* | . | 21.0% | . | 16.4µM* | .
CCC(C)NC(=O)C1COC2(CCN(C(=O)c3ccc(Cl)cc3)CC2)N1C(=O)c1ccccc1C (stereo not drawn) | . | . | 41.9% | . | . | .
O=C(NCCCn1ccnc1)C(=O)NCC(c1cccnc1)N1CCN(c2ccc(F)cc2)CC1 (stereo not drawn) | ? | -7.0% | . | -0.7% | ? | -25.5%
Fc1ccc(/C=N/n2c(-c3cccs3)n[nH]c2=S)cc1 | -20.4% | 3.98µM* | ? | 5.2% | -6.9% | 2µM*
Cc1ccc(C)c(NC(=O)/C(C#N)=C/c2ccccc2OC(F)F)c1 | . | . | 14.0% | . | . | .

From PubChem BioAssay
